{"source": "PubChem BioAssay AID686978", "about": "(National Center for Advancing Translational Sciences (NCATS), 2013)", "note": "“And” between values parts separate entries of the source, which are not always exact repeats. Identical values can stand only once. The whole screen tested about 420,000 compounds, of which about 64,000 (15%) were called active. Inconclusive results (about 27%) are left out. A selection follows. A number with no mark means an inactive call. Calls follow the shape of the dose curve; as a rule, active = well fitted inhibition curve with a large enough effect; inconclusive = small, poorly fitted or top-dose-only effect; inactive = flat fitted curve, though single readings scatter. % is scaled to controls: 0 for no effect and ±100 for the full control effect; potency is read from the fitted curve at half-maximal effect.", "data": [{"test": "qHTS for Inhibitors of human tyrosyl-DNA phosphodiesterase 1 (TDP1): qHTS in cells in absence of CPT; also: nearly all actives have a fitted effect of over 55% in size", "details": "DT40 Tdp1-/- hTDP1 cells, no CPT, ATP luminescence, 48 h; activity change, negative = growth inhibition: at 46.2 µM (top of the series)", "outline": "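A cellular qHTS used chicken DT40 cells lacking endogenous Tdp1 but carrying stably transfected human TDP1. Compounds were applied without camptothecin, and cell growth kinetics were judged by ATP-dependent luminescence after ≥48 hr.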", "values": [{"smiles": "CC1(C)O[C@@H]2[C@H](O1)[C@@H](COS(=O)(=O)O)O[C@H]2n1ccc(=O)[nH]c1=O", "activity change, negative = growth inhibition": "0.812%"}, {"smiles": "Cc1cccc(NC(=S)Nc2ccc(Br)cc2)c1", "Potency": "16.4 µM (active)"}, {"smiles": "O=C(C1CC(=O)N(C2CCCC2)C1)N1CCN(c2cccc(C(F)(F)F)c2)CC1", "note": "(centres undefined)", "Potency": "11.6 µM (active)"}, {"smiles": "CC1C/C(=N/NC(=O)c2cccs2)CC(C)(C)C1", "note": "(centres undefined)", "activity change, negative = growth inhibition": "2.47%"}, {"smiles": "CCOc1ccc(CCNC(=O)COC(=O)C2CCN(c3ccc(C(F)(F)F)cn3)CC2)cc1OCC", "activity change, negative = growth inhibition": "-27.3%"}, {"smiles": "O=C1c2ccncc2C(=O)N1C1CCCCC1", "activity change, negative = growth inhibition": "3.68%"}, {"smiles": "COCCNc1nc(N)c([N+](=O)[O-])c(NCCO)n1", "activity change, negative = growth inhibition": "-9.94%"}, {"smiles": "O=C(NCc1nnc(SCC(=O)N2CCCCCC2)o1)c1ccc(F)cc1", "activity change, negative = growth inhibition": "-8.37%"}, {"smiles": "CC(CCc1ccccc1)NC(=O)COC(=O)c1ccc(F)cc1", "note": "(centres undefined)", "activity change, negative = growth inhibition": "-0.972%"}, {"smiles": "Cc1c(NC(=O)Nc2ccc(F)c(Cl)c2)c(=O)n(-c2ccccc2)n1C", "activity change, negative = growth inhibition": "-1.88%"}, {"smiles": "COc1ccc(S(=O)(=O)N2CCC(C(=O)N3CCCC3)CC2)cc1C", "activity change, negative = growth inhibition": "-17.4%"}, {"smiles": "CCOc1ccc(S(=O)(=O)N(CC(=O)NCCSCc2ccc(C)cc2)c2ccccc2)cc1", "Potency": "inactive"}, {"smiles": "CC(=O)Nc1ccc(S(=O)(=O)Nc2ccc(N3CCCCC3)cc2)cc1", "Potency": "2.91 µM (active)"}, {"smiles": "CC(=O)Nc1ccc(NC(=O)COc2ccc(-c3ccccc3)cc2)cc1", "activity change, negative = growth inhibition": "-0.864%"}, {"smiles": "CCOc1ccc(NC(=O)C2CCCN(C(=O)Nc3ccccc3)C2)cc1", "note": "(centres undefined)", "activity change, negative = growth inhibition": "-0.394%"}, {"smiles": "COC(=O)CNC(=O)c1ccccc1F", "activity change, negative = growth inhibition": "-46.9%"}, {"smiles": "CCOCCCNCc1cc(Br)ccc1OCC", "activity change, negative = growth inhibition": "-20.4%"}, {"smiles": "O=C(Nc1ccncc1)c1ccc(Cl)c([N+](=O)[O-])c1", "Potency": "14.6 µM (active)"}, {"smiles": "CCOC(=O)C1=CN(Cc2ccc(Br)cc2)S(=O)(=O)NC1C", "note": "(centres undefined)", "activity change, negative = growth inhibition": "-1.97%"}, {"smiles": "CCOc1cc(/C=N/n2cnnc2)c(Br)cc1O", "activity change, negative = growth inhibition": "-16.7%"}, {"smiles": "COc1cc(C2CC(=O)c3cnc(NC(C)=O)nc3C2)cc(OC)c1OC", "note": "(centres undefined)", "activity change, negative = growth inhibition": "3.54%"}, {"smiles": "Cc1cc(Br)ccc1NC(=O)Cn1cnc2sc(C)c(S(=O)(=O)N3CCN(C)CC3)c2c1=O", "activity change, negative = growth inhibition": "1.29%"}, {"smiles": "NC(=O)C1CCN(C(=O)c2ccc(-c3ccccc3)cc2)CC1", "activity change, negative = growth inhibition": "-2.77%"}, {"smiles": "COc1ccc(OC)c(CNC(=O)C2CCCN(c3nc4ccccc4o3)C2)c1", "note": "(centres undefined)", "activity change, negative = growth inhibition": "-18.9%"}, {"smiles": "OC(COc1ccccc1)Cn1cc(Br)cn1", "note": "(centres undefined)", "activity change, negative = growth inhibition": "24%"}, {"smiles": "COc1ccc2[nH]c(=O)c(-c3noc(-c4ccc(F)cc4)n3)cc2c1", "activity change, negative = growth inhibition": "5.76%"}, {"smiles": "O=C(OC1CC2CC1[C@H]1CCCCN1C2=O)N1CCOCC1", "note": "(some centres undefined)", "activity change, negative = growth inhibition": "-7.39%"}, {"smiles": "CCOc1ccc(CN2CCC(n3nccc3NC(=O)C3CC3)CC2)cc1CO", "activity change, negative = growth inhibition": "1.56%"}, {"smiles": "COc1ccc(CN2CCC(c3nc4ccc(Cl)cc4[nH]3)CC2)cc1", "Potency": "20.6 µM (active)"}, {"smiles": "O=C(CNC(=O)c1cccs1)N/N=C/c1cccc(Br)c1", "activity change, negative = growth inhibition": "-4.86%"}, {"smiles": "COCCOC1CCN(C(=O)c2ccc(OC)c(OC3CCN(C(C)C)CC3)c2)CC1", "activity change, negative = growth inhibition": "8.08%"}, {"smiles": "O=C(O)C1C2C=CC(C2)C1C(=O)NCc1ccccc1", "note": "(centres undefined)", "activity change, negative = growth inhibition": "-11.4%"}, {"smiles": "CC(C)[C@@H](C(=O)O)N(Cc1cccc(CN([C@H](C(=O)O)C(C)C)S(C)(=O)=O)c1)S(C)(=O)=O", "activity change, negative = growth inhibition": "-13.5%"}, {"smiles": "CCCCN(C(=O)c1cccc(N2C(=O)c3ccccc3C2=O)c1)c1c(N)n(CCCC)c(=O)[nH]c1=O", "activity change, negative = growth inhibition": "17.5%"}, {"smiles": "O=C1CCCC(O)=C1C=NCCc1ccccc1", "activity change, negative = growth inhibition": "-2.41%"}, {"smiles": "COc1ccccc1C(=O)NC(CCSC)C(=O)N1CCN(C(C)=O)CC1", "note": "(centres undefined)", "activity change, negative = growth inhibition": "9.07%"}, {"smiles": "CCC(=O)Nc1sc(C(=O)N2CCCCC2)c(C)c1C#N", "activity change, negative = growth inhibition": "3.68%"}, {"smiles": "COc1cc(N=Cc2c(O)[nH]c3ccccc23)cc(OC)c1OC", "Potency": "13 µM (active)"}, {"smiles": "O=C(CNS(=O)(=O)c1ccccc1)NCC(=O)OCc1ccccc1F", "activity change, negative = growth inhibition": "-1.4%"}, {"smiles": "COc1cc2ccccc2cc1C(=O)N(CCN(C)C)c1nc2c(F)cccc2s1", "activity change, negative = growth inhibition": "-8.8%"}, {"smiles": "COC(C)C(C(=O)OCC1=CCN2CC[C@H](O)[C@@H]12)C(C)C", "note": "(some centres undefined)", "activity change, negative = growth inhibition": "-18.8% [at 9.04 µM]"}, {"smiles": "CCCCNC(=O)CSc1nc2n[nH]c(C)c2c(=N)n1-c1cccc(Cl)c1C", "Potency": "20.6 µM (active) and 9.2 µM (active)"}, {"smiles": "COc1ccccc1Cc1c(-c2ccc(Cl)cc2)nc2c3ccccc3ccn12", "Potency": "20.6 µM (active)"}, {"smiles": "Cc1ccc(CN2CCN(c3ccccc3Cl)CC2)o1", "activity change, negative = growth inhibition": "-19.5%"}, {"smiles": "CCCC(=O)N1CCC(CCC(=O)NC2CC2)CC1", "activity change, negative = growth inhibition": "3.6%"}, {"smiles": "COc1ccc(Nc2cc(Cl)ccc2C(=O)O)cn1", "activity change, negative = growth inhibition": "20.2%"}, {"smiles": "C=C(C)COc1ccc(-c2n[nH]c(C)c2-c2ccccc2)c(O)c1", "Potency": "16.4 µM (active)"}, {"smiles": "Cc1cccc2c1-c1sc(C(=O)NCCCN3CCc4ccccc4C3)cc1CO2", "Potency": "20.6 µM (active)"}, {"smiles": "O=C(c1ccc[nH]c1=S)N1CCN(S(=O)(=O)c2ccc(Br)cc2Cl)CC1", "activity change, negative = growth inhibition": "-9.07%"}, {"smiles": "CCC(C)NCC(=O)Nc1ccc([N+](=O)[O-])cc1C(=O)Nc1ccccc1F", "note": "(centres undefined)", "activity change, negative = growth inhibition": "-23%"}, {"smiles": "Cc1ccc(NC(=O)Cc2nc(COC(=O)C(C)NS(=O)(=O)c3ccc(C)cc3)cs2)cc1", "note": "(centres undefined)", "activity change, negative = growth inhibition": "-26.5%"}, {"smiles": "COc1cccc(NC(=O)Cn2c3ccc(F)cc3c3nc4n(c(=O)c32)CCS4)c1", "activity change, negative = growth inhibition": "26.7%"}, {"smiles": "CC(=O)NC(Cc1ccc(F)c(F)c1)C(=O)NC1CCN(C(=O)c2ccc(C)cc2)CC1", "note": "(centres undefined)", "activity change, negative = growth inhibition": "-5.08%"}, {"smiles": "COc1ccc(NC(=O)C/C(C)=N/NC(=O)c2cnccn2)cc1Cl", "activity change, negative = growth inhibition": "2.04%"}]}]}
